In PubChem BioAssay (NCI):
Compounds without any hit were thinned out: in the full panel of roughly 79,000, 15% have a hit. Active and inactive are the calls of the source. No stated cut-off is given here; in the data, active means growth inhibition above about 70%; inactive means the rest.

Key:
[1] = NCI Yeast Anticancer Drug Screen. Data for the rad52 strain (AID 147);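 further: 0% = growth of vehicle-treated control cultures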; settings: S. cerevisiae rad52 mutant growth inhibition, stronger effect = higher value
Summary of the method: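 Yeast strain carrying a DNA damage repair alteration was exposed to test compounds. Growth inhibition was measured relative to vehicle-treated controls.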

[2] = NCI Yeast Anticancer Drug Screen. Data for the wt1 strain (AID 149);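 further: 0% = growth of vehicle-treated wt1 cultures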; settings: S. cerevisiae wt1 strain (SPY 50644) growth inhibition, stronger effect = higher value
Summary of the method: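 Using yeast strain wt1, compound-induced growth inhibition was determined against vehicle-treated cultures.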

[3] = NCI Yeast Anticancer Drug Screen. Data for the rad50EPP+ strain (AID 151);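 further: 0% = growth of vehicle-treated control cultures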; settings: S. cerevisiae rad50 mutant strain, stronger effect = higher value
Summary of the method: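 Yeast strain carrying rad50 alteration (rad50EPP+) exposed to compounds; growth inhibition measured relative to vehicle-treated controls.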

[4] = NCI Yeast Anticancer Drug Screen. Data for the mgt1 strain (AID 153); settings: S. cerevisiae mgt1 mutant growth inhibition, stronger effect = higher value
Summary of the method: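 Yeast mgt1 strain (DNA repair/cell-cycle alteration panel) exposed to compounds; growth inhibition measured relative to vehicle-treated controls.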

[5] = NCI Yeast Anticancer Drug Screen. Data for the rad50 strain (AID 155);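 further: 0% = growth of vehicle-only cultures of the same strain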; settings: S. cerevisiae rad50 strain growth inhibition, stronger effect = higher value
Summary of the method: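 Relative growth inhibition (compound vs vehicle) was measured in yeast with a defined repair-gene alteration.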

[6] = NCI Yeast Anticancer Drug Screen. Data for the mec2-1 strain (AID 157); settings: S. cerevisiae mec2-1 strain, stronger effect = higher value
Summary of the method: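 mec2-1 yeast strain, carrying an alteration in DNA damage repair or cell cycle control, was exposed to compounds; growth inhibition was measured relative to vehicle-treated controls.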

[7] = NCI Yeast Anticancer Drug Screen. Data for the rad14 strain (AID 159);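 further: 0% = growth of vehicle-treated control cultures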; settings: S. cerevisiae rad14 strain growth inhibition, stronger effect = higher value
Summary of the method: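 Screen for anticancer potential: a yeast strain altered in DNA damage repair is grown with compound, and reduced growth is quantified against vehicle controls.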

[8] = NCI Yeast Anticancer Drug Screen. Data for the sgs1 mgt1 strain (AID 161);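 further: 0% = growth of cultures given vehicle only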; settings: S. cerevisiae sgs1 mgt1 strain, stronger effect = higher value
Summary of the method: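 Growth of a repair-deficient yeast mutant was monitored after compound treatment and expressed as inhibition relative to vehicle-treated cultures.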

[9] = NCI Yeast Anticancer Drug Screen. Data for the CLN2oe strain (AID 163);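 further: 0% = growth of vehicle-only control cultures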; settings: S. cerevisiae CLN2oe strain, stronger effect = higher value
Summary of the method: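 Yeast cells carrying a defined cell-cycle control alteration were exposed to test compounds. Growth inhibition was scored against vehicle-treated control cultures.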

[10] = NCI Yeast Anticancer Drug Screen. Data for the cln2 rad14 strain (AID 165);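 further: 0% = growth equal to vehicle treated cultures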; settings: S. cerevisiae cln2 rad14 strain, stronger effect = higher value
Summary of the method: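 Yeast carrying cln2 and rad14 alterations (cell cycle control and DNA damage repair) were exposed to compounds. Growth inhibition was measured against vehicle-treated controls.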

[11] = NCI Yeast Anticancer Drug Screen. Data for the bub3 strain (AID 167); settings: S. cerevisiae bub3 mutant strain, stronger effect = higher value
Summary of the method: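 Screening used yeast with an engineered genetic alteration affecting cell cycle control. Compound-exposed cultures were compared with vehicle cultures, and reduced growth was taken as inhibition.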

[12] = NCI Yeast Anticancer Drug Screen. Data for the wt2 strain (AID 169);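 further: 0% = growth of vehicle-treated yeast cultures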; settings: S. cerevisiae wt2 strain growth inhibition, stronger effect = higher value
Summary of the method: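 Yeast cells were exposed to test compounds, and growth inhibition was measured relative to vehicle-treated controls.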

[13] = NCI Yeast Anticancer Drug Screen. Data for the mlh1 strain (AID 171);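 further: 0% = growth of vehicle-treated control cultures of the same strain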; settings: S. cerevisiae mlh1 strain growth inhibition, stronger effect = higher value
Summary of the method: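 Yeast carrying a defined genetic alteration in DNA damage repair or cell cycle control were exposed to test compounds. Growth inhibition was measured relative to vehicle-treated controls.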

[14] = NCI Yeast Anticancer Drug Screen. Data for the sgs1 strain (AID 173);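 further: 0% = growth of vehicle-only control cultures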; settings: S. cerevisiae sgs1 mutant, stronger effect = higher value
Summary of the method: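 Yeast mutant strains carrying defined defects in DNA damage repair or cell cycle control were exposed to test compounds. Growth inhibition was scored against vehicle-treated controls.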

[15] = NCI Yeast Anticancer Drug Screen. Data for the mlh1 rad18 strain (AID 175); settings: S. cerevisiae mlh1 rad18 strain growth inhibition, stronger effect = higher value
Summary of the method: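 Growth inhibition of the yeast strain was measured after compound exposure and expressed relative to vehicle-treated controls. The strain carries defined defects in DNA damage repair.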

[16] = NCI Yeast Anticancer Drug Screen. Data for the rad18 strain (AID 177); settings: S. cerevisiae rad18 mutant growth inhibition, stronger effect = higher value
Summary of the method: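 Yeast carrying a defined DNA damage repair alteration were exposed to compounds. Growth inhibition was expressed relative to vehicle-treated controls.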

[17] = at 5.0 µM (retest, dose inferred, filed as 0.5)
[18] = at 50.0 µM (retest, dose inferred, filed as 5.0)

Measured: growth inhibition

CCCCC(CC)C(=O)[O][Sn]([CH2]CCC)([CH2]CCC)[O]C(=O)C(CC)CCCC (stereo not drawn)
active: [1]; at 33.0 µM 92% | [1]; at 100.0 µM 98% | [2]; at 33.0 µM 93% | [2]; at 100.0 µM 98% | [4]; at 33.0 µM 95% | [4]; at 100.0 µM 98% | [5]; at 33.0 µM 92% | [5]; [18] 98% | [5]; at 50.0 µM 86.4% | [5]; at 100.0 µM 97% | [6]; [17] 72% | [6]; at 33.0 µM 94% | [6]; at 50.0 µM 87.7% | [6]; at 100.0 µM 98% | [7]; at 33.0 µM 90% | [7]; at 100.0 µM 97% | [8]; [18] 95% | [8]; at 50.0 µM 89.4% | [9]; at 33.0 µM 92% | [9]; at 100.0 µM 98% | [10]; [18] 97% | [10]; at 50.0 µM 86.2% | [11]; at 33.0 µM 95% | [11]; [18] 93% | [11]; at 50.0 µM 89.8% | [11]; at 100.0 µM 98% | [12]; at 33.0 µM 90% | [12]; at 100.0 µM 98% | [13]; at 33.0 µM 88% | [13]; at 100.0 µM 97% | [14]; at 33.0 µM 89% | [14]; at 100.0 µM 97% | [15]; [18] 98% | [15]; at 50.0 µM 88.8% | [16]; at 33.0 µM 91% | [16]; at 100.0 µM 97%
inactive: [1]; at 1.2 µM 6% | [1]; at 3.7 µM 11% | [1]; at 11.0 µM 47% | [2]; at 1.2 µM -14% | [2]; at 3.7 µM -7% | [2]; at 11.0 µM 46% | [3]; at 1.2 µM 18% | [3]; at 3.7 µM 6% | [3]; at 11.0 µM 8% | [3]; at 33.0 µM 12% | [3]; at 100.0 µM 29% | [4]; at 1.2 µM -11% | [4]; at 3.7 µM 9% | [4]; at 11.0 µM 60% | [5]; at 1.2 µM 14% | [5]; at 3.7 µM 11% | [5]; [17] 50% | [5]; at 11.0 µM 51% | [6]; at 1.2 µM -11% | [6]; at 3.7 µM 14% | [6]; at 11.0 µM 56% | [6]; [18] 69% | [7]; at 1.2 µM -8% | [7]; at 3.7 µM 3% | [7]; at 11.0 µM 47% | [8]; [17] 2% | [9]; at 1.2 µM -21% | [9]; at 3.7 µM 5% | [9]; at 11.0 µM 37% | [10]; [17] 59% | [11]; at 1.2 µM 6% | [11]; at 3.7 µM 18% | [11]; [17] 44% | [11]; at 11.0 µM 68% | [12]; at 1.2 µM -27% | [12]; at 3.7 µM -10% | [12]; at 11.0 µM 49% | [13]; at 1.2 µM -38% | [13]; at 3.7 µM -21% | [13]; at 11.0 µM 33% | [14]; at 1.2 µM 2% | [14]; at 3.7 µM -5% | [14]; at 11.0 µM 37% | [15]; [17] 58% | [16]; at 1.2 µM -2% | [16]; at 3.7 µM 0% | [16]; at 11.0 µM 46%

OC(/C=C/c1ccccc1)(Cc1cc(-c2ccccc2)n[nH]1)c1ccccc1 (stereo not drawn)
inactive: [1]; at 1.2 µM 14% | [1]; at 3.7 µM 14% | [1]; at 11.0 µM 11% | [1]; at 33.0 µM 14% | [1]; at 100.0 µM 9% | [2]; at 1.2 µM 9% | [2]; at 3.7 µM 5% | [2]; at 11.0 µM 7% | [2]; at 33.0 µM 8% | [2]; at 100.0 µM 9% | [3]; at 1.2 µM 12% | [3]; at 3.7 µM 11% | [3]; at 11.0 µM 14% | [3]; at 33.0 µM 13% | [3]; at 100.0 µM 13% | [4]; at 1.2 µM 9% | [4]; at 3.7 µM 12% | [4]; at 11.0 µM 10% | [4]; at 33.0 µM 12% | [4]; at 100.0 µM 13% | [5]; at 1.2 µM 8% | [5]; at 3.7 µM 7% | [5]; [17] -3% | [5]; at 11.0 µM 4% | [5]; at 33.0 µM 11% | [5]; at 100.0 µM 8% | [6]; at 1.2 µM 9% | [6]; at 3.7 µM 11%
active: [5]; [18] 97% | [5]; at 50.0 µM 98.6%
